High-throughput results (PubChem)
Only some compounds are listed: those with a hit (about 18% of all), similar ones and a draw of the others.
DT40 TDP1 CPT = growth inhibition of DT40 Tdp1-/-;hTDP1 cells with camptothecin (screen for TDP1 inhibitors). chicken DT40 Tdp1-/-;hTDP1 cells + 20 nM CPT, ATP luminescence, 48 h. Potency, µM (top dose mostly 46.2 µM), inactives show at the highest dose activity change, negative = growth inhibition, usual class: inhibitors. 420,000 tested, 12% active; note: potency is the fitted concentration of half-maximal effect; nearly all actives have a fitted effect of over 55% in size
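Chicken DT40 Tdp1-/- cells complemented with human TDP1, 400 cells/well, exposed to compounds plus 20 nM camptothecin for at least 48 h at 37 C; viability read as ATP content by CellTiter-Glo luminescence.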
VP16 counter = counter-screen for ROR gamma inhibitors: Gal4-VP16 reporter; Potency, µM (top dose mostly 53.6 µM), for the others: at the top dose activity, negative = inhibition, actives largely listed as inhibitors; AID 2546; 310,000 tested, 3.5% active; Drosophila S2 Gal4-VP16 UAS-luciferase, luminescence, 20 h;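 note: Gal4-VP16 expression switched on by copper sulfate through the metallothionein promoter; potency is the fitted concentration of half-maximal effect; nearly all actives have a fitted effect of over 50% in size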
TDP1 cell noCPT = qHTS for Inhibitors of human tyrosyl-DNA phosphodiesterase 1 (TDP1): qHTS in cells in absence of CPT; DT40 Tdp1-/- hTDP1 cells, no CPT, ATP luminescence, 48 h; Potency, µM (titrated, usually from 46.2 µM), inactives show top-dose activity change, negative = growth inhibition, hits mostly inhibitors; 420,000 tested, 15% active; note: potency is the fitted concentration of half-maximal effect; nearly all actives have a fitted effect of over 55% in size
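Stably hTDP1-transfected Tdp1-null chicken DT40 cells were treated with library compounds minus camptothecin and grown for at least 48 hr at 37 °C, after which cellular ATP was quantified by luminescence.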
LDHA block = inhibitors of human lactate dehydrogenase A; P00338; 480,000 tested, 0.15% active; AID 1347041; activity change, % (values are at about 110 or 230 µM); purified LDHA, NADH/diaphorase-resazurin fluorescence; active compounds read low; in the data active = activity change below about -30%; inconclusive = mostly about -25% to -30%;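 note: plate controls were DMSO wells for no effect and wells without enzyme for full effect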
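Resorufin fluorescence (ex540/em590), read at 0 and 20 min after diaphorase/resazurin addition, reports the NADH left after a 5 min room-temperature reaction of 2 nM human LDH5 with 0.06 mM NADH and 0.2 mM pyruvate.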
IL1B secr inh = blocks inflammasome-driven IL-1 beta release | THP-1 LPS/ATP IL-1B secretion, AlphaLISA, 16 h; active compounds read low | AID 743279 | 360,000 tested, 4.7% active | activity change, % at 57.5 µM; in the data active = activity change below about -50%; inconclusive = mostly about -30% to -49%
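THP-1 cells pretreated 1 hr with compounds (up to 57.5 uM final), then stimulated with LPS (250 ng/mL final) plus ATP (1.25 mM final); secreted IL-1B measured by AlphaLISA after 16 hr, decreased signal indicating inhibition.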
RORg inh = inhibitors of mouse ROR gamma transcriptional activity; P51450; Drosophila S2 Gal4-RORgamma UAS-luciferase reporter, 20 h; Potency, µM (series often up to 53.6 µM), for the others: at the highest dose activity change, negative = inhibition, hits mostly inhibitors; 310,000 tested, 5.4% active; AID 2551; note: potency is the fitted concentration of half-maximal effect; nearly all actives have a fitted effect of over 60% in size
Target sequence (P51450 whole entry, looked up, the tested form may be a part): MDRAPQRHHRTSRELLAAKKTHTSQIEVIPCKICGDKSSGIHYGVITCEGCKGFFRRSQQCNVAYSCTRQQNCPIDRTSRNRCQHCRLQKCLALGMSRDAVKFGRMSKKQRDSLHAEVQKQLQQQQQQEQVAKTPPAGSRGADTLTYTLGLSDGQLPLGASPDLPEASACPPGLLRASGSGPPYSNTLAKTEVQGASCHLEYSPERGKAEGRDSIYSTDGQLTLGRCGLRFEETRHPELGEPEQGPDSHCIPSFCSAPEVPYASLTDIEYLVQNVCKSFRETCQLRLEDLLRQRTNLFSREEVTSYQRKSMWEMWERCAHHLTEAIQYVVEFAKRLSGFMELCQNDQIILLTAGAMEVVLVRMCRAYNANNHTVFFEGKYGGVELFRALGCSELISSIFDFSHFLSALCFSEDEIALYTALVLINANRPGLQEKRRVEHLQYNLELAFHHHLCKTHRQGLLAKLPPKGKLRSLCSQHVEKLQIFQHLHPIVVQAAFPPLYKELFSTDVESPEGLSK
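Stably transfected Drosophila Schneider cells are the test system, with ROR gamma fused to Gal4 and luciferase under UAS control; luminescence is read after 20 hr of 700 uM copper sulfate induction at ambient temperature.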
Numbers without * were called inactive; ? = inconclusive; / = no result given. Unless noted, calls come from the whole dose curve; as a rule, active = well fitted curve in the direction sought with a large enough effect; inconclusive = small, poorly fitted or top-dose-only effect, or another doubt; inactive = no such curve, though single readings can be large; an effect the other way counts as inactive or inconclusive. Unless noted, % is set by controls: 0 for no effect and ±100 for the full control effect.

SMILES	DT40 TDP1 CPT	VP16 counter	TDP1 cell noCPT	LDHA block	IL1B secr inh	RORg inh
COc1ccc(-c2cn3nc(N4CCCC(C(=O)Nc5ccc(C)c(C)c5)C4)sc3n2)cc1 (stereo not drawn)	?	/	11.6µM*	-13.2	/	/
CSc1ccc(CCNC(=O)c2cc(-c3ccccc3)c(N3CCOCC3)s2)cc1	?	13.4%	16.4µM*	0.2	-11.8	-10.6%
N#Cc1ccc(-c2ccc(OCC(O)Cn3nnc4ccccc43)cc2)cc1 (stereo not drawn)	?	?	?	0.7	-59.4*	-28.8%
CCc1cc2cc(C)cc(C)c2nc1SCC(=O)N1CCN(C(=O)c2ccco2)CC1	?	5.9%	?	-4.3	-54.2*	12.8%
O=C(Cn1cnc([N+](=O)[O-])n1)N/N=C/c1ccc(O)cc1O	?	-7.7%	11.6µM*	-8.0	149.8	-27.3%
CCCOP(=O)(c1ccc(N(C)C)cc1)C(Nc1ccccc1)c1ccc(N(C)C)cc1 (stereo not drawn)	8.2µM*	?	2.31µM*	2.3	6.4	?
CCn1ccc2cc(S(=O)(=O)N3CCC(C(=O)NCc4ccco4)CC3)ccc21	/	/	/	-1.2	/	/
C(=N\Nc1nc2ccccc2[nH]1)/c1ccc2ncccc2c1	?	-28.4%	0.82µM*	-3.6	0.1	-44.2%
CCSc1ncc(Cl)c(C(=O)Nc2ccc(S(N)(=O)=O)cc2)n1	-19.3%	7.1%	?	-9.8	-59.4*	10.7%
COc1ccccc1CCC(=O)Nc1ccc2c(c1)c(=O)n(C)n2Cc1ccc(F)cc1	4.61µM*	/	5.17µM*	-12.6	34.9	/
COc1ccc(Cl)cc1NC(=S)NN1CCOCC1	-7.1%	?	0.6%	2.0	13.9	5.01µM*
Cc1cc(NC(=O)C(C)OC(=O)c2cc3c(s2)CCCC3)no1 (stereo not drawn)	/	/	/	-2.5	/	/
CCc1nnc(NC(=O)c2nc(SCc3ccccc3C)ncc2Cl)s1	-16.1%	/	-9.7%	1.9	/	/
COc1ccc(CCNC(=O)c2ccc3c(c2)sc2nc(-c4ccccc4)cn23)cc1OC	5.17µM*	/	7.31µM*	1.1	/	/
COc1cc(NS(=O)(=O)c2ccc3[nH]c4c(c3c2)CCCCCC4)cc(OC)c1	?	/	11.6µM*	-0.8	/	/
O=C(c1ccc(C(F)(F)F)cc1)C1CCCN(Cc2cccn2-c2ncccn2)C1 (stereo not drawn)	?	4.2%	25.9µM*	-14.9	-72.9*	-9.6%
CN(CC(=O)NC(=O)Nc1ccccc1F)Cc1cccc(C#N)c1	/	/	/	5.6	/	/
O=C(COc1ncnc2ccccc12)Nc1ccccc1	/	/	/	-3.5	/	/
Cc1nn(CCCC(=O)NCCc2ccccc2)c(=O)c2nn(-c3ccccc3)c(C)c12	-2.2%	-6.9%	11.2%	2.4	?	-17.1%
CC(=O)O[C@@]1(C(C)=O)CCC2C3C=C(Cl)C4=CC(=O)C5CC5[C@@]4(C)C3CC[C@]21C (stereo partly drawn)	20.6µM*	-6.5%	20.6µM*	/	/	0.5%
CCOc1ccc(Cc2n[nH]c(=S)n2N)cc1	-5.9%	-10.4%	-10.8%	-0.5	9.5	13.6%
COC(=O)c1ccccc1NC(=O)c1cnc(Nc2ccc(OC)cc2)c2ccccc12	23.1µM*	/	9.2µM*	3.1	/	/
COc1cccc(C(=O)Oc2ccc(C(C)=O)cc2)c1	/	/	/	5.6	/	/
CCc1ccc2[nH]c(=O)c(CN(CCCN3CCOCC3)C(=O)Nc3ccc(F)cc3)cc2c1	?	-13.9%	13µM*	-5.6	?	-6.3%
CN1CCC(N(C)C(=O)c2cc(-c3ccc(F)cc3)nc3ccccc23)CC1	?	/	?	-5.9	-67.8*	/
SMILES	DT40 TDP1 CPT	VP16 counter	TDP1 cell noCPT	LDHA block	IL1B secr inh	RORg inh
Cc1c2cnn(CC(=O)N3CCN(c4ccc(F)cc4)CC3)c(=O)c2c(C)n1Cc1ccccc1F	20.6µM*	/	18.4µM*	3.9	/	/
CN1/C(=C\C=C(C#N)C#N)C(C)(C)c2ccccc21	-7.0%	2.5%	-16.1%	-1.2	19.4	-0.6%
CC(=O)Nc1ccc(NC(=O)C2(C)Cc3c(-c4ccc(NC(C)=O)cc4)ccnc3O2)cc1 (stereo not drawn)	1.0%	/	2.3%	-3.3	-18.3	/
O=C(CCc1nnc(C2(c3ccc(Cl)cc3)CCC2)o1)N1CCCC1	-18.2%	-1.4%	-12.6%	-5.1	8.5	32.3%
CS(=O)(=O)c1ccc(F)c(NCc2ccccc2F)c1	/	/	/	-4.1	/	/
COC(=O)C1(C(F)(F)F)C2C=CC(C2)N1S(=O)(=O)c1ccc(C)cc1 (stereo not drawn)	23.1µM*	-9.3%	20.6µM*	-0.9	14.9	-17.6%
CC(C)OC(=O)CN1CCN(C2c3ccccc3-c3ccccc32)CC1	?	-5.8%	29.1µM*	0.2	4.5	3.0%
O=C(NC1(C(F)(F)F)NC(=O)N(CCc2ccccc2)C1=O)c1ccccc1F (stereo not drawn)	-23.1%	/	-7.0%	0.1	/	/
COc1ccc(CCNC(=O)CCc2cn(Cc3ccc(C)cc3)c3ccccc23)cc1OC	13µM*	/	14.6µM*	3.3	/	/
CCOC(=O)C1=CN(Cc2cccc(-c3ccc4c(c3)OCO4)c2)S(=O)(=O)N(C)C1C (stereo not drawn)	?	/	23.1µM*	0.7	-6.1	/
Fc1ccc(Br)cc1/C=N/Nc1c(Cl)cc(Cl)cc1Cl	/	/	/	-0.1	/	/
COc1ccc(OC)c(NC(=O)CN(C)S(=O)(=O)c2ccc3[nH]c4c(c3c2)CCCC4)c1	18.4µM*	/	20.6µM*	3.4	/	/
COc1ccc(CN(C(=O)c2nn(C)c(=O)c3ccccc23)C2CCS(=O)(=O)C2)cc1 (stereo not drawn)	/	/	/	-1.3	/	/
CC(C)C(=O)Nc1cccc(C(=O)N2CCCCC2C)c1 (stereo not drawn)	18.4µM*	-13.4%	14.6µM*	1.2	13.5	2.2%
CC1CN(CCS(=O)(=O)c2cc(Cl)ccc2Cl)CC(C)O1 (stereo not drawn)	?	7.7%	?	1.3	-102.6*	-37.8%
CCC(C)C(NC(=O)c1ccc(Cl)cc1)C(=O)Nc1cccnc1 (stereo not drawn)	-9.1%	5.2%	-2.0%	-1.4	-85.1*	3.7%
CCN1C(=O)/C(=C/c2ccc(N3CCCC3)cc2)NC1=S	23.1µM*	-86.3%	23.1µM*	2.2	-67.4*	0.794µM*
CCCc1c(C)nc2c(C)cccc2c1SCC(=O)O	/	/	/	-0.1	/	/
Cc1n[nH]c(C)c1S(=O)(=O)Nc1ncn(Cc2c(F)cccc2Cl)n1	/	/	/	12.0	/	/
CC(OC(=O)Cc1n[nH]c(=O)c2ccccc12)C(=O)NCc1ccccc1 (stereo not drawn)	/	/	/	-4.2	/	/
